Laboratory results published in PubChem BioAssay AID1159580 (chemical genetic matrix, 2015).
Out of some 5,500 compounds screened, about 2,000 (36%) were called active. Inconclusive results (about 18%) are left out. No stated cut-off is given here; in the data, active means normalized growth mostly below about 0.91 (no sharp cut-off); inconclusive means no clear call, values can overlap the other calls; inactive means mostly above about 0.92. The list shows a part of the results.

Test: chemical genetic growth profiling, strain panel (AID 1159580);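 further: tested at 20 µM; growth read once vehicle control cultures reached saturation at 30 °C; 1 = growth at the plate median or of vehicle wells; lower values mean less growth of the strain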
Settings: growth OD

Measured: normalized growth

Cc1c(N(C)CS(=O)(=O)O)c(=O)n(-c2ccccc2)n1C
inactive: S. cerevisiae deletion strains, locus YJR075W, strain HOC1, hits give low values 1 | S. cerevisiae deletion strains, locus YKL009W, strain mrt4, hits give low values 1.03 | S. cerevisiae deletion strains, locus YKL068W, hits give low values 0.998 | S. cerevisiae deletion strains, locus YKL085W, strain MDH1 (second series), hits give low values 0.99 | S. cerevisiae deletion strains, locus YKL085W, strain MDH1, hits give low values 0.99 | S. cerevisiae deletion strains, locus YKL160W, strain elf1, hits give low values 1.02 | S. cerevisiae deletion strains, locus YKL190W, strain CNB1, hits give low values 1.01 | S. cerevisiae deletion strains, locus YKR001C, strain vps1, hits give low values 1.01 | S. cerevisiae deletion strains, locus YKR026C, strain gcn3, hits give low values 1.01 | S. cerevisiae deletion strains, locus YKR091W, strain srl3, hits give low values 1.01 | S. cerevisiae deletion strains, locus YLL001W, strain dnm1, hits give low values 1.01 | S. cerevisiae deletion strains, locus YLL026W, hits give low values 1.01 | S. cerevisiae deletion strains, locus YLL041C, strain sdh2, hits give low values 1 | S. cerevisiae deletion strains, locus YLR027C, strain aat2, hits give low values 1.01 | S. cerevisiae deletion strains, locus YLR039C, strain RIC1, hits give low values 0.92 | S. cerevisiae deletion strains, locus YLR058C, strain SHM2, hits give low values 0.987 | S. cerevisiae deletion strains, locus YLR102C, strain apc9, hits give low values 0.984 | S. cerevisiae deletion strains, locus YLR113W, strain HOG1, hits give low values 0.996 | S. cerevisiae deletion strains, locus YLR221C, strain rsa3, hits give low values 1.01 | S. cerevisiae deletion strains, locus YLR258W, strain gsy2, hits give low values 1.01 | S. cerevisiae deletion strains, locus YLR262C, strain YPT6 (second series), hits give low values 0.999 | S. cerevisiae deletion strains, locus YLR262C, strain YPT6, hits give low values 0.962 | S. cerevisiae deletion strains, locus YLR268W, strain sec22, hits give low values 0.992 | S. cerevisiae deletion strains, locus YLR320W, strain mms22, hits give low values 1.03 | S. cerevisiae deletion strains, locus YLR330W, strain CHS5, hits give low values 0.993 | S. cerevisiae deletion strains, locus YLR342W, strain FKS1 (second series), hits give low values 0.961 | S. cerevisiae deletion strains, locus YLR342W, strain FKS1, hits give low values 1.02 | S. cerevisiae deletion strains, locus YLR357W, strain rsc2, hits give low values 1.03 | S. cerevisiae deletion strains, locus YLR370C, strain arc18, hits give low values 1 | S. cerevisiae deletion strains, locus YLR371W, strain rom2, hits give low values 0.977 | S. cerevisiae deletion strains, locus YLR384C, strain iki3, hits give low values 1.01 | S. cerevisiae deletion strains, locus YLR418C, strain cdc73, hits give low values 0.948 | S. cerevisiae deletion strains, locus YML016C, strain PPZ1, hits give low values 0.99 | S. cerevisiae deletion strains, locus YML032C, strain rad52, hits give low values 0.999 | S. cerevisiae deletion strains, locus YML120C, strain ndi1, hits give low values 1.01 | S. cerevisiae deletion strains, locus YML124C, strain tub3, hits give low values 0.988 | S. cerevisiae deletion strains, locus YMR058W, strain fet3, hits give low values 1.01 | S. cerevisiae deletion strains, locus YMR078C, strain ctf18, hits give low values 0.978 | S. cerevisiae deletion strains, locus YMR125W, strain sto1, hits give low values 1.02 | S. cerevisiae deletion strains, locus YMR129W, hits give low values 1 | S. cerevisiae deletion strains, locus YMR205C, strain PFK2, hits give low values 1.02 | S. cerevisiae deletion strains, locus YMR223W, strain ubp8, hits give low values 0.962 | S. cerevisiae deletion strains, locus YMR231W, strain pep5, hits give low values 1.02 | S. cerevisiae deletion strains, locus YMR263W, strain SAP30, hits give low values 1.01 | S. cerevisiae deletion strains, locus YMR307W, strain GAS1, hits give low values 0.906 | S. cerevisiae deletion strains, locus YNL067W, strain RPL9B, hits give low values 1.01 | S. cerevisiae deletion strains, locus YNL071W, strain lat1, hits give low values 1.02 | S. cerevisiae deletion strains, locus YNL183C, strain NPR1, hits give low values 0.924 | S. cerevisiae deletion strains, locus YNL209W, strain ssb2, hits give low values 1.02 | S. cerevisiae deletion strains, locus YNL233W, strain BNI4, hits give low values 1 | S. cerevisiae deletion strains, locus YNL248C, strain rpa49, hits give low values 1.02 | S. cerevisiae deletion strains, locus YNL250W, strain rad50, hits give low values 0.969 | S. cerevisiae deletion strains, locus YNL271C, strain bni1, hits give low values 0.992 | S. cerevisiae deletion strains, locus YNL298W, strain CLA4, hits give low values 0.993 | S. cerevisiae deletion strains, locus YNL307C, strain MCK1, hits give low values 0.987 | S. cerevisiae deletion strains, locus YNL322C, strain KRE1 (second series), hits give low values 1.01 | S. cerevisiae deletion strains, locus YNL322C, strain KRE1, hits give low values 0.998 | S. cerevisiae deletion strains, locus YNR049C, strain mso1, hits give low values 1 | S. cerevisiae deletion strains, locus YNR052C, strain pop2, hits give low values 0.985 | S. cerevisiae deletion strains, locus YOL006C, strain TOP1, hits give low values 1.14 | S. cerevisiae deletion strains, locus YOL012C, strain htz1 0.803 | S. cerevisiae deletion strains, locus YOL147C, strain pex11, hits give low values 0.985 | S. cerevisiae deletion strains, locus YOR001W, strain rrp6, hits give low values 1.01 | S. cerevisiae deletion strains, locus YOR061W, strain CKA2, hits give low values 0.989 | S. cerevisiae deletion strains, locus YOR069W, strain VPS5, hits give low values 0.984 | S. cerevisiae deletion strains, locus YOR070C, strain gyp1, hits give low values 1.01 | S. cerevisiae deletion strains, locus YOR080W, strain dia2, hits give low values 1.01 | S. cerevisiae deletion strains, locus YOR083W, strain WHI5, hits give low values 1.02 | S. cerevisiae deletion strains, locus YOR106W, strain vam3, hits give low values 1.03 | S. cerevisiae deletion strains, locus YOR136W, strain idh2, hits give low values 0.986 | S. cerevisiae deletion strains, locus YOR144C, strain elg1, hits give low values 0.989 | S. cerevisiae deletion strains, locus YOR184W, strain ser1, hits give low values 1.03 | S. cerevisiae deletion strains, locus YOR231W, strain MKK1, hits give low values 0.996 | S. cerevisiae deletion strains, locus YOR265W, strain rbl2, hits give low values 1.01 | S. cerevisiae deletion strains, locus YOR270C, strain vph1, hits give low values 1.05 | S. cerevisiae deletion strains, locus YOR290C, strain snf2, hits give low values 1.01 | S. cerevisiae deletion strains, locus YOR316C, strain cot1, hits give low values 0.981 | S. cerevisiae deletion strains, locus YPL051W, strain arl3, hits give low values 1.01 | S. cerevisiae deletion strains, locus YPL055C, strain LGE1, hits give low values 1.05 | S. cerevisiae deletion strains, locus YPL078C, strain atp4, hits give low values 1.02 | S. cerevisiae deletion strains, locus YPL106C, strain sse1, hits give low values 1.02 | S. cerevisiae deletion strains, locus YPL240C, strain hsp82, hits give low values 1.01 | S. cerevisiae deletion strains, locus YPL256C, strain CLN2, hits give low values 1.01 | S. cerevisiae deletion strains, locus YPR119W, strain clb2, hits give low values 0.986 | S. cerevisiae deletion strains, locus YPR141C, strain kar3, hits give low values 0.981 | S. cerevisiae deletion strains, locus YPR163C, strain tif3, hits give low values 1.01 | S. cerevisiae deletion strains, locus YPR167C, strain met16, hits give low values 0.977 | S. cerevisiae deletion strains, strain wtn01, hits give low values 0.986 | S. cerevisiae strains, strain wild type, hits give low values 0.995
